# Laboratory results published in ChEMBL document CHEMBL3988442, “University of Dundee, Small-Polar-MMV Screening Library” (2021).
# The whole screen tested about 48,000 compounds, of which about 13,000 (27%) showed an effect of 50% or more. This is one part of the list.
# Test system: Wolbachia pipientis
# Assay: Anti-Wolbachia Cell-Based Screen
# Assay type: functional
# Set-up: scale not given: in the data most compounds retested in dose-response had high values
# Conditions: 5 µM
row,SMILES,Percent Effect [%]
1,Cc1cc(OCC(=O)NC(C)c2ccc(N3CCOCC3)cc2)no1 (stereo unspecified),-0.3596
2,Cl.Cn1ccnc1N1CCN(C(=O)Cc2ccccc2)CC1,103.6
3,COCC1CN(C(=O)Nc2cc(Br)ccc2F)CCO1 (stereo unspecified),-0.1525
4,N#Cc1cc2c(nc1SCc1cc(O)nc(O)n1)CCCC2,96.26
5,CO[C@H]1CN(c2ccccc2)S(=O)(=O)[C@@]12CCN(Cc1ccccc1)C2,88.28
6,COCC(=O)NC1CCCN(c2ccc(C)cc2)C1=O (stereo unspecified),11.31
7,Cc1ccc(C(=O)N2CCC(Oc3ccc(F)cc3F)CC2)c(=O)[nH]1,-17.81
8,COCCc1noc(CN2CCc3nn(C(C)C)c(=O)cc3C2)n1,0.5745
9,Cc1cccc(N2CC3(COCCN(c4ccncn4)C3)OCC2=O)c1 (stereo unspecified),-13.92
10,CCC(C)NC(=O)c1nnn(-c2ccc(Br)cc2)n1 (stereo unspecified),110.8
11,CCS(=O)(=O)c1ccc(N2CCC(NC(=O)C(C)SC)CC2)cc1 (stereo unspecified),6.219
12,Cc1ccc(-n2ncc(C(=O)NC3CCCCC3)c2N)cc1,3.957
13,CCc1nn(C)c(CC)c1CNC(=O)Nc1cccc2c1CCN2C,-5.732
14,COC(=O)c1cc(C(=O)N2CCOCC2(C)C)n(-c2ccccc2)n1,-5.811
15,CCn1ccnc1CN1CCN(Cc2ccc(C)o2)[C@@H]2CS(=O)(=O)C[C@@H]21,98.63
16,COc1ccc(CN2CCC3(CC(Nc4ccncn4)C3)C2)c(OC)c1 (stereo unspecified),2.421
17,CS(=O)(=O)NC[C@H]1OC[C@H]2CN(Cc3ccsc3)CC[C@H]21.O=C(O)C(F)(F)F,114.3
18,O=C(Cc1cc(-c2ccc3c(c2)OCO3)on1)NC1CCCC1,-5.202
19,O=C(NCc1cnc2n1CCN(CC1CCOCC1)C2)c1ccno1.O=C(O)C(F)(F)F,-43.24
20,COCCn1cc(C(=O)N2CCCC(n3cncn3)C2)ccc1=O (stereo unspecified),-8.291
21,NC(=O)CN1CCCN(C(=O)c2ccn(-c3cccc(F)c3)n2)CC1,-12.78
22,NCC1Cc2cc(-c3cnccn3)cc(Cl)c2O1 (stereo unspecified),3.613
23,O=C1CN(Cc2ccc3ccccc3n2)CCN1C1CCCC1,128.2

row,SMILES,Percent Effect [%]
1,Cc1nccn1C1CCCN(C(=O)CCc2nc(C(C)C)no2)C1 (stereo unspecified),10.57
2,Cc1cccc(CNC(=O)CC2CCN(Cc3ccccn3)CC2)n1,99.8
3,Cc1nonc1C1CCCN1C(=O)CCc1cc2n(n1)CCCNC2 (stereo unspecified),9.259
4,Cl.Cl.OC(CN1CCN(Cc2cc(F)cc(F)c2)CC1)C1CC1 (stereo unspecified),-3.47
5,Cc1cc(NCC2CC(=O)Nc3ccccc32)nc(C)n1 (stereo unspecified),2.28
6,COc1ccc(CN2CC(O)CN(C(=O)CC(C)C)CC2=O)cc1 (stereo unspecified),135.2
7,CC(=O)N1CCN(Cc2cccs2)CC2(CC(=O)N(C)C2)C1.O=C(O)C(F)(F)F (stereo unspecified),101.6
8,O=C(NCc1cccnc1)C1=NN(c2ccccc2)C(=O)CN1,-0.2289
9,N#CCc1ccc(OCC(=O)NS(=O)(=O)c2cccs2)cc1,5.016
10,CC(C)N1CCN2C(=O)N(C3CCCCC3)C[C@H]2C1,0.5796
11,Cc1nc(C)n(C2CCCN(C(=O)Cc3cccnc3)C2)n1 (stereo unspecified),-7.777
12,COCC(=O)N1CCC[C@]2(C(=O)N(C)C)CN(c3ccccn3)C[C@@H]2C1.O=C(O)C(F)(F)F,-6.724
13,CC(C(=O)N1CCN(CCOc2ccccc2)CC1)n1cncn1 (stereo unspecified),-7.881
14,NC(=O)c1csc(N2C[C@@H](CN3CCOCC3)[C@@H](CO)C2)n1,103.5
15,Cc1cnn(CCNCc2c(C)nn(Cc3ccccc3)c2C)c1,-5.977
16,Cc1cc(C(=O)N2CCc3ncnc(-c4cnn(C)c4)c3CC2)c(C)o1,88.25
17,CCN1CCN(C[C@@H]2CN(c3ncc(Cl)cc3Cl)C[C@@H]2CO)CC1,-5.198
18,Cn1c(CS(=O)(=O)Cc2ccc(Cl)cc2)cc(=O)n(C)c1=O,5.826
19,CC(C)C(=O)N1CCC12CCCN(C(=O)c1ccnnc1)C2 (stereo unspecified),-3.572
20,NC(=O)c1ccc(NC(=O)N2CCN(c3cccs3)CC2)c(F)c1,-5.895
21,Cc1ccc(NC2(C(=O)NCCCN)CCCC2)cc1,-6.352
22,O=C(CNC1CCc2ncnn2C1)NCCc1cccs1 (stereo unspecified),2.681
23,COC(=O)c1sccc1S(=O)(=O)NCCC(O)c1ccoc1 (stereo unspecified),6.712

row,SMILES,Percent Effect [%]
1,CN1C(=O)C[C@@H]2[C@@H]1CCN2C(=O)c1ccc[nH]1,-0.2597
2,COCCCC1(CO)CCCN(CCc2ccccc2)C1 (stereo unspecified),-12.43
3,Cc1ccc(N2CCN(C(=O)CCC(F)(F)F)C(C)C2)cc1 (stereo unspecified),17.59
4,Cn1cccc1CN1CCc2c(nc(-c3ccccn3)[nH]c2=O)C1,114.7
5,O=C(NCC1CCN(Cc2ccsc2)CC1)NC1CC1,4.525
6,Cc1cc(N(C)Cc2cc(C(C)(C)C)n[nH]2)nc(-c2cccnc2)n1,-3.665
7,COCCOc1ccccc1CNCC1COC2(CCCC2)O1 (stereo unspecified),0.05602
8,COc1ccc2nc(C3CC3)cc(C(=O)NCc3ncnn3C)c2c1,-9.156
9,CSCCCNC(=O)C1CCC(=O)N(C2CCCC2)C1 (stereo unspecified),-0.8236
10,Cc1nc(CN2C[C@@H]3CCCO[C@@H]3[C@H](NC(=O)CC3CC3)C2)cs1.O=C(O)C(F)(F)F,-2.843
11,COc1cccc2c1OCC(CNC(=O)Cc1cnccn1)C2 (stereo unspecified),-6.368
12,O=C(c1ccccc1F)N1CCN(c2ccc(-n3cccc3)nn2)CC1,-6.21
13,O=C(c1ccc[nH]1)N1CCc2nnc(Cn3cccn3)n2CC1,121.3
14,O=C(N[C@H]1CN(c2nc(CO)cs2)C[C@@H]1C1CC1)C1CCCCC1,92.34
15,CNC(=O)CN1CCOCC2(CCCN(Cc3ccoc3)C2)C1 (stereo unspecified),84.78
16,O=C(NCc1cscn1)NC1CCN(c2ncccc2Cl)C1 (stereo unspecified),-8.414
17,COc1ccccc1CNC(=O)C[S+]([O-])Cc1cc(C)on1 (stereo unspecified),100.1
18,Cc1nn(C)cc1C(=O)N1CCCC(n2nnc3cc(F)ccc32)C1 (stereo unspecified),70.61
19,Cc1nc(O)cc(C2CCCN(C(=O)COCc3ccccc3)C2)n1 (stereo unspecified),12.86
20,COc1ccc(C(=O)NCCCOC(C)c2ccccc2)c(OC)c1 (stereo unspecified),92.39
21,COc1cc(N(C)Cc2cc(C(C)(C)C)n[nH]2)ncn1,-14.87
22,O=C(NCCCN1CCC(OC2CCCCC2)CC1)C1CCCC1,-7.761
23,CC(C)NC(=O)NCc1cc(-c2cccc(Cl)c2)nn1C,128.3

row,SMILES,Percent Effect [%]
1,Cc1nonc1NC(=O)c1ccc(F)c(COCC2CC2)c1,-55.79
2,COc1ccc2c(c1)C(C(=O)N(C)CCCc1nccn1C)CC(=O)N2 (stereo unspecified),9.372
3,Cc1nnc(NC(=O)CSCc2cc(=O)n3ccccc3n2)s1,113.7
4,CC(Cc1cnccn1)NC(=O)c1cccc(CC2CCNCC2)c1 (stereo unspecified),-6.406
5,CCCS(=O)(=O)CC(=O)Nc1ccsc1,-10.7
6,CC(C)N(CC1CCCN(CC(N)=O)C1)C(=O)OC(C)(C)C (stereo unspecified),12.71
7,COc1ccc(Cc2noc(C3=NN(C)C(=O)CC3)n2)cc1OC,-17.82
8,CC(C)(C)N1CC(C(=O)NCc2cn3cccnc3n2)CC1=O (stereo unspecified),-9.989
9,CCn1nnc2c1C(COC)CN(Cc1ccsc1)C2.O=C(O)C(F)(F)F (stereo unspecified),-6.299
10,Cc1nn(C)c(N2CCOCC2)c1CNCc1ccc(CO)c(F)c1,138
11,CS(=O)(=O)CCC(=O)N1CCC(c2ccc(F)c(F)c2)CC1,-5.239
12,CN(Cc1cc(C2CC2)on1)C(=O)CN1C(=O)OC(C)(C)C1=O,-4.246
13,CCCc1n[nH]c(C2CN(C(=O)Cn3ccccc3=O)CCO2)n1 (stereo unspecified),125.8
14,CC(C)n1nnc2c(sc3nc(N4CCOCC4)c4c(c32)CCC4)c1=O,121.1
15,O=C(NCC1CCN(CCc2ccccc2)C1)c1cc(Cl)c[nH]1 (stereo unspecified),98.65
16,CCOc1ccc(NC(=O)Nc2cc(N3CCCCC3)ncn2)cc1,16.35
17,COCCn1ccnc1CN1CCc2[nH]cnc2C1c1ccccn1 (stereo unspecified),80.05
18,CN(CCCc1cc(-c2ccccc2)n[nH]1)C(=O)CCCn1cncn1,1.593
19,CC(=O)N1CCC(c2ccnc(Nc3cncnc3)n2)CC1,88.64
20,Cc1ccc(N2CC3(CCN(c4nccs4)C3)C2)nn1,-7.178
21,Cc1nc(-c2ccc(S(=O)(=O)N3CCC=C(F)C3)cc2)co1,3.194
22,CCN(CC)S(=O)(=O)NC(C)C(=O)N(C)C (stereo unspecified),-9.888
23,CCCS(=O)(=O)Nc1ccc2c(c1)OCC(C)(C)C(=O)N2C,-9.167

row,SMILES,Percent Effect [%]
1,CCn1c(C)cc(C(=O)NCc2cccc(NS(C)(=O)=O)c2)c1C,-5.652
2,Cc1cc(CN2CCC(CNC(=O)c3cnc(C)nc3C)C2)[nH]n1 (stereo unspecified),-6.024
3,COCCOc1ncccc1NCc1nc2ccccc2n1C,92.25
4,COc1c(C2CCCN2C(=O)c2ccnn2C)c(C)nn1C (stereo unspecified),-14.45
5,COc1ccnc(N2CCN(C(=O)NCc3ccc(C)s3)CC2)n1,-6.706
6,CCC(NC(=O)Cn1ccc(=O)n(C)c1=O)c1ccccc1OC (stereo unspecified),2.411
7,COc1cccc(Cn2c(C3CCNCC3)cc3cccnc32)c1.Cl,140.1
8,CCC1C=CCN1C(=O)c1cc(COc2ccccc2OC)[nH]n1 (stereo unspecified),105.4
9,COc1c(CNCc2ccc(N3CCOCC3)cc2)c(C)nn1C,-35.64
10,O=C(O)C(F)(F)F.O=C([C@@H]1C[C@@H]2CCN(c3cccc(F)c3)C[C@H]2O1)N1CCCC1,103.2
11,Cc1ccc(C(C(=O)NCCc2nc(C)cc(C)n2)N(C)C)cc1 (stereo unspecified),11.55
12,CC(Cc1ccco1)NC(=O)CSc1nnc[nH]1 (stereo unspecified),-0.3206
13,COc1ccc2[nH]nc(CN3CCC(C(=O)N4CCCCC4)CC3)c2c1,-39.46
14,CCn1cc(CN(C)S(=O)(=O)c2cc(Cl)ccc2Cl)cn1,2.949
15,Cc1cccc(Nc2nccnc2C2CCCN2CC(N)=O)n1 (stereo unspecified),127.5
16,O=C(c1ccc2c(c1)OCO2)N1C[C@@H](CN2CCCCC2)[C@@H](CO)C1,-23.85
17,COC1CCN(C(=O)c2ccccc2NCc2cccnc2)CC1,112.6
18,CCN1CCN(C2CCN(Cc3nnc(C(C)(C)C)o3)CC2)C1=O,-3.577
19,COc1ccc(COCC(O)CNC(=O)c2cccnc2)cc1 (stereo unspecified),15.02
